DT40 TDP1 no CPT: qHTS for Inhibitors of human tyrosyl-DNA phosphodiesterase 1 (TDP1): qHTS in cells in absence of CPT. 15% of 420,000 active. Potency, µM (doses to about 46.2 µM), for the others: at the highest dose activity change, negative = growth inhibition, hits mostly inhibitors. DT40 Tdp1-/- hTDP1 cells, no CPT, ATP luminescence, 48 h; note: potency is the fitted concentration of half-maximal effect; nearly all actives have a fitted effect of over 55% in size
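Seeded 400 DT40-hTDP1 cells/well (vehicle DMSO, no 20 nM CPT); pinned compounds; ≥48 hr at 37 °C; CellTiter-Glo luminescence as viability measure.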
DT40 TDP1 CPT: qHTS for Inhibitors of human tyrosyl-DNA phosphodiesterase 1 (TDP1): qHTS in cells in presence of CPT | AID 686979, 2013 | Potency, µM (highest dose often 46.2 µM), for the others: top-dose activity change, negative = growth inhibition, actives largely listed as inhibitors | 12% of 420,000 active | chicken DT40 Tdp1-/-;hTDP1 cells + 20 nM CPT, ATP luminescence, 48 h; note: potency is the fitted concentration of half-maximal effect; nearly all actives have a fitted effect of over 55% in size
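Chicken DT40 Tdp1-/- cells stably complemented with human TDP1 were seeded at 400 cells/well in medium containing 20 nM camptothecin, exposed to pin-transferred compounds, and grown at 37 °C for at least 48 hr. Viability was read as ATP luminescence.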
HT1080 IDH1KD tx: qHTS for induction of synthetic lethality in tumor cells producing 2HG: qHTS for the HT-1080-IDH1KD cell line. Potency, µM (top dose mostly 46.1 µM), without a hit: at the highest dose activity, negative = toxicity, actives largely listed as cytotoxic. HT-1080 IDH1 knockdown viability, ATP luminescence, 48 h. 2% of 360,000 active;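 note: potency is the fitted concentration of half-maximal effect; 0% = DMSO wells and -100% = cell-free medium wells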
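Using the IDH1-knockdown HT-1080 line run in the same batch and compound series as the NT line, viability after 48 h at 37 °C was determined by CellTiter-Glo luminescence and expressed as % activity.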
IL-1B inflam inh: qHTS for Inhibitors of Inflammasome Signaling: IL-1-beta AlphaLISA Primary Screen; THP-1 LPS/ATP IL-1B secretion, AlphaLISA, 16 h; active compounds read low; activity change, % at 57.5 µM; 4.7% of 360,000 active; AID 743279, 2014; in the data active = activity change below about -50%; inconclusive = mostly about -30% to -49%
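Secreted IL-1B measured by AlphaLISA bead assay after 16 h compound exposure of THP-1 cells; compounds (final up to 57.5 uM) added 1 h before LPS (250 ng/mL) and ATP (1.25 mM) stimulation; lower signal means less secretion.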
HT1080NT lethal: qHTS for induction of synthetic lethality in tumor cells producing 2HG: qHTS for the HT-1080-NT fibrosarcoma cell line. HT-1080-NT fibrosarcoma viability, CellTiter-Glo ATP luminescence, 48 h. Potency, µM (series often up to 46.1 µM), for the others: at the top dose activity, negative = less viability, actives largely listed as cytotoxic. 1.6% of 360,000 active. AID 686970, 2013;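 note: NT is the 2HG producing partner of a matched IDH1 knockdown line; potency is the fitted concentration of half-maximal effect; 0% = DMSO-treated cells and -100% = media-only wells without cells; nearly all actives have a fitted effect of over 55% in size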
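A 48-hour cytotoxicity screen used HT-1080-NT cells plated 2 hours before compound delivery. ATP-based CellTiter-Glo luminescence measured viability, normalized to DMSO and no-cell controls.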
* hit, by the source's call; ? = inconclusive; . = not tested or not shown; [ ] = dose if it differs, or a comment. An excerpt weighted towards active compounds, which were near 19% of everything screened. Unless noted, calls come from the whole dose curve; as a rule, active = well fitted curve in the direction sought with a large enough effect; inconclusive = small, poorly fitted or top-dose-only effect, or another doubt; inactive = no such curve, though single readings can be large; an effect the other way counts as inactive or inconclusive. Unless noted, % is set by controls: 0 for no effect and ±100 for the full control effect.

SMILES	DT40 TDP1 no CPT	DT40 TDP1 CPT	HT1080 IDH1KD tx	IL-1B inflam inh	HT1080NT lethal
COCCCNc1ncnc2c1nnn2C	-5%	?	.	.	.
Cc1ccc(NC(=O)CN2CCC(NC(=O)C3CCCCC3)CC2)c(Br)c1	21µM*	?	9%	-5	-3%
CN1C(=O)N(CC(=O)NCc2ccc(Cl)cc2Cl)C(=O)C12CCCCC2	-5%	-16%	-1%	-54*	-4%
CN(CC(=O)Nc1ccccc1Br)C(=O)c1cccc(S(=O)(=O)N2CCc3ccccc32)c1	?	?	-19%	-19	-5%
C=CCN(c1ccccc1)S(=O)(=O)c1cccc(C(=O)NCC(c2ccc(OC)cc2)N2CCCCC2)c1 (configuration not stated)	5.8µM*	5.8µM*	-24%	-66*	-20%
COc1ccc(-c2noc(N3CCC(C(=O)NCc4ccc(F)cc4)CC3)n2)cc1	?	-28%	3%	26	12%
O=c1[nH]c(N2CCCCC2)nc2ncn(Cc3ccccc3)c12	?	?	-1%	?	12%
C[C@H](CO)N1C[C@H](C)[C@H](CN(C)Cc2ccc(-c3ccccc3)cc2)Oc2ccc(NS(=O)(=O)c3ccccc3)cc2CC1=O	18µM*	16µM*	?	-28	?
CCOC(=O)c1c(-c2cccc([N+](=O)[O-])c2)csc1NC(=O)C1CC1	21µM*	18µM*	?	?	?
COC(=O)[C@]12CCCCC=C1N(CCc1ccc(OC)c(OC)c1)C(=O)[C@H](CC(=O)NCCCCc1ccccc1)C2	16µM*	21µM*	?	?	?
COc1cccc(NC(=O)c2oc3ccccc3c2NC(=O)c2ccc3c(c2)OCO3)c1	?	14µM*	-30%	.	-17%
COCCNC(=O)c1sc2ncn(CC(=O)Nc3ccc(C)c(Cl)c3)c(=O)c2c1C	13µM*	?	-7%	-9	-2%
Cc1[nH]c2ccccc2c1C(=O)C(=O)NC1CC(=O)N(c2ccc(F)cc2)C1 (configuration not stated)	-15%	-9%	-10%	4	-4%
O=C(NCCCn1ccnc1)c1ccncc1	-7%	3%	-1%	-2	-14%
O=C(Nc1cccc(NC(=O)c2ccccc2Cl)c1)c1ccc([N+](=O)[O-])o1	5.8µM*	8.2µM*	9.2µM*	-106*	?
Nc1nc(-c2ccc3ccccc3c2)c(C2(O)C(=O)Nc3c(Br)cc(F)cc32)s1 (configuration not stated)	-1%	0%	-5%	1	-5%[9.24 µM]
Cc1nonc1OCCNC(=O)C12CC3CC(CC(C3)C1)C2	-21%	-4%	-8%	-6	-4%
COc1cccc(CNC(=O)c2cccc(S(=O)(=O)N3CCN(Cc4ccccc4)CC3)c2)c1	-18%	-9%	-3%	-8	1%
CN(C)c1ccc(-c2csc(C(O)c3cccc(Cl)c3)n2)cc1 (configuration not stated)	21µM*	21µM*	?	-7	-26%
CCCCN(CCCC)S(=O)(=O)c1ccc2oc(C(=O)NCc3ccccc3)c(C)c2c1	15µM*	10µM*	.	.	.
Cc1ccc(OCC(=O)N(Cc2ccco2)C2CCS(=O)(=O)C2)cc1 (configuration not stated)	9%	-5%	7%	-6	7%
O=C1c2[nH]nc(-c3ccccc3O)c2C(c2cccc(Br)c2)N1Cc1ccncc1 (configuration not stated)	1.2µM*	2.9µM*	.	.	.
CC(C)c1ccc([N+](=O)[O-])cc1S(=O)(=O)N1CCN(C)CC1	-1%	-22%	-2%	-11	-5%
CCC(=O)Nc1ccccc1-c1nc2ccccc2n(CC(=O)c2ccc(Br)cc2)c1=O	-10%	4%	.	.	.
CCOC(=O)N1CCC(NC(=O)c2c(C)nn(-c3cccc(C)c3)c2-n2cccc2)CC1	18µM*	21µM*	.	.	.
SMILES	DT40 TDP1 no CPT	DT40 TDP1 CPT	HT1080 IDH1KD tx	IL-1B inflam inh	HT1080NT lethal
Cc1cccc(Nc2nc(NCCCN3CCOCC3)nc(N)c2[N+](=O)[O-])c1	15µM*	16µM*	-2%	-80*	-8%
C[C@@H]1CN([C@@H](C)CO)C(=O)c2cc(/C=C/c3ccccc3)cnc2O[C@@H]1CN(C)S(=O)(=O)c1ccc(F)cc1	-14%	-8%	7%	-11	14%
Cc1cn([C@H]2C[C@H](O)[C@@H](/C=C/C(=O)NCc3ccc4c(c3)OCO4)O2)c(=O)[nH]c1=O	2%	7%	11%	3	20%
O=C(c1ccc2nsnc2c1)N1CCN(c2ccc([N+](=O)[O-])cc2)CC1	21µM*	21µM*	-10%	4	?
O=C(COc1ccccc1F)Nc1ccccc1OCc1cc(=O)n2ccccc2n1	-16%	13%	.	.	.
Cc1ccc(NC(=O)COc2coc(CN3CCN(c4ccccc4)CC3)cc2=O)cc1	21µM*	-29%	-4%	13	-1%
CCOC(=O)C1=C[C@@H](C2CCCCC2)N(S(=O)(=O)c2ccc([N+](=O)[O-])cc2)[C@H]1c1ccccc1	?	21µM*	8.2µM*	-19	?
O=P(O)(O)OC(Cn1cncn1)(Cn1cncn1)c1ccc(F)cc1F	5%	16%	.	.	.
COc1ccc(CNc2ncnc3sccc23)cc1OC	7.3µM*	8.2µM*	-27%	19	?
CCOC(=O)c1cnn(CCOC(=O)c2ccc(F)cc2)c1NC(=O)c1ccc(F)cc1	?	-2%	-6%	-9	2%
C#CC[N+](C)(C)CC#Cc1ccc(C)cc1	-6%	-13%	?	?	?
COc1ccc(CNC(=O)c2cc3cccc(O)c3oc2=N)cc1	-24%	?	-3%	?	-3%
O=C(CCc1nnc(COc2ccccc2)o1)NCc1ccccc1C(F)(F)F	0%	-4%	-1%	8	4%
CCN(CC)S(=O)(=O)c1cc(NC(=O)Cc2ccsc2)ccc1C	?	-24%	-25%	8	-14%
COc1ccc2nc(-c3ccco3)c(-c3ccco3)nc2c1	?	18µM*	-2%	-24	-2%

Bioassay records from PubChem.
